In all, about 310,000 compounds went through this assay and about 14,000 (4.5%) showed an effect of 50% or more. The effect is printed as a negative number. The full list was thinned out, with strong results kept by preference.
target: human ether-à-go-go-related gene (hERG) potassium channel (human, UniProt Q12809); experiment: primary screen, population patch clamp on CHO cells stably expressing hERG; higher = less effect of the substance
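Further: peak tail current of the secondary pulse compared with the same well before compound.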

Chain of human ether-à-go-go-related gene (hERG) potassium channel (Q12809 whole entry, looked up): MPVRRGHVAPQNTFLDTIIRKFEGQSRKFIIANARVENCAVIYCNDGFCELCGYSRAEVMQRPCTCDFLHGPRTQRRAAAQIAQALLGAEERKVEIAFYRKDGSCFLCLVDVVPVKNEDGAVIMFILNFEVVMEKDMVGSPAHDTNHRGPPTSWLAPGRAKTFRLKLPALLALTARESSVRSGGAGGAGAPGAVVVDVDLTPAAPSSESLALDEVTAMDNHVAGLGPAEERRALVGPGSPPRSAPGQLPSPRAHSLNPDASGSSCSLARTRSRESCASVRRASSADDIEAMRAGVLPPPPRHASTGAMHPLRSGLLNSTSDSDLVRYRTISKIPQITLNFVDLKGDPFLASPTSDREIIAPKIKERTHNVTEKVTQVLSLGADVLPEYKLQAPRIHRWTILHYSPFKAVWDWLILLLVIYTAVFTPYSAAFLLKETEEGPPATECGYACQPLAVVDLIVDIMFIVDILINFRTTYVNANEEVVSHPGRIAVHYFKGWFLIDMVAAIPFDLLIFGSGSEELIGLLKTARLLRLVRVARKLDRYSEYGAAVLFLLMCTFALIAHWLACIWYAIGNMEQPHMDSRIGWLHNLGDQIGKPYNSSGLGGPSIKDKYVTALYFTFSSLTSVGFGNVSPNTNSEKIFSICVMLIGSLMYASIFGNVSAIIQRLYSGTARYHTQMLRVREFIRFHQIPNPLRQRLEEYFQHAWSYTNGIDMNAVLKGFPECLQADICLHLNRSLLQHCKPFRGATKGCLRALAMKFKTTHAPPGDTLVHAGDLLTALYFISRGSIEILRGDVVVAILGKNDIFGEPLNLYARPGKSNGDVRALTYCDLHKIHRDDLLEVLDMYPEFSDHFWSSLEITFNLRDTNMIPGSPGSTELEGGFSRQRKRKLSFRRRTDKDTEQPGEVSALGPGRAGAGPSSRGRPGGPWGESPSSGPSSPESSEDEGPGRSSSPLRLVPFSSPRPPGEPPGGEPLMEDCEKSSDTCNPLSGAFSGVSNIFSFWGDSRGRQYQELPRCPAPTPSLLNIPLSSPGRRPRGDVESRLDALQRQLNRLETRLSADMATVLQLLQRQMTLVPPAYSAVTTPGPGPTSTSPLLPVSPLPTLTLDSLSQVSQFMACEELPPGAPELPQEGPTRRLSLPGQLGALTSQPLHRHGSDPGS

Structure (SMILES)	hERG current change (%, negative = inhibition) at 10uM
S=C(NCCN1CCCCC1)Nc1ccc(Br)cc1	-69.1%
Cc1cccc(CS(=O)(=O)Cc2ccc(C(=O)NCCc3ccccc3)o2)c1	-38.8%
CCN1CCCC1CNC(=O)c1ccc2c(c1)NC(=O)/C(=C\c1ccc(C)cc1)S2 (stereo not drawn)	-42.4%
COc1ccc(N2CCN(C(=O)CNC(=O)Cc3ccc(Cl)cc3)CC2)cc1	-8.38%
O=C(C1CCCN(Cc2ccc3c(c2)OCO3)C1)N1CCCC1.O=C(O)C(=O)O (stereo not drawn)	9.26%
COc1ccc(/C=N/n2cnnc2SCc2ccccc2)cc1	-2.99%
Cc1ccccc1C(=O)N=c1sccn1C	24.7%
CC(=O)CSc1ncnc2c1cnn2-c1ccccc1	12.6%
Clc1ccccc1CSc1nnc(-c2cccnc2)n1Cc1ccco1	-43.1%
CCCOc1ccc(N2CC(C(=O)Nc3ccccc3C(=O)NCc3ccco3)CC2=O)cc1 (stereo not drawn)	-71.5%
CCCCOc1ccc(C(=O)Nc2cc(C)c(OCC(=O)N3CCOCC3)c(C)c2)cc1	-24.8%
COc1ccccc1N1CCN(CCCCOc2c(OC)cccc2OC)CC1.O=C(O)C(=O)O	-57.9%
COc1cccc2cc(C(=O)C3=C(O)C(=O)N(c4cc(C)on4)C3c3cccs3)oc12 (stereo not drawn)	22.9%
O=C(CCc1nnc(C2CCCCC2)o1)N1CCN(Cc2ccccc2)CC1	5.53%
CC(=O)N(CCC1(C(C)C)CCOC(C)(C)C1)C(C)c1cccs1 (stereo not drawn)	-2.41%
CN(C)/C=N/c1c(C(=O)NCc2ccccc2)nnn1Cc1ccccc1	-12.2%
O=C(CNC(=O)c1ccccc1Cl)NC1CCN(Cc2ccccc2)CC1	13.1%
Cc1ccc2nc(SCC(=O)Nc3ccc4c(c3)CCC4)[nH]c2c1	8.84%
Cc1cccn2c(=O)c3cc(C(=O)NCc4ccco4)c(=N)n(CCOCCO)c3nc12	-74.9%
Cc1ccc(-n2cc(CNCCn3nc(C)cc3C)c(-c3ccc(F)cc3)n2)cc1	-50.8%
Cc1ccc(NC(=S)N/N=C2\CC(C)(C)Oc3ccc(O)cc32)cc1	12%
CCN1CCCc2cc(CN(CCN3CCOCC3)C(=S)Nc3ccc(C)cc3)ccc21	-8.41%
O=C(CCc1nc2ccccc2c(=O)[nH]1)Nc1nnc(SCc2ccc(F)cc2)s1	7.47%

Structure (SMILES)	hERG current change (%, negative = inhibition) at 10uM
CC(C)Oc1ccc(N2CC(C(=O)Nc3ccccc3F)CC2=O)cc1 (stereo not drawn)	-17.2%
COc1ccccc1CNC(=O)COC(=O)c1cc(C)oc1C	0.456%
CCCCNC(=S)N(C)/N=C/c1ccc(F)cc1	-8.72%
COC(=O)CSc1nnc(COc2ccc3ccccc3c2)o1	19%
Fc1cccc(C2CC(c3cccc(Br)c3)Nc3nnnn32)c1 (stereo not drawn)	-3.02%
COc1ccccc1CCN1CCCC(CN(C)Cc2ccc(OCCO)cc2)C1 (stereo not drawn)	-40.8%
O=[N+]([O-])c1ccc(N2CCN(C(=S)Nc3cccc(F)c3)CC2)cc1	-52%
N#C/C(=C\c1c(N2CCC(C(N)=O)CC2)nc2ccccn2c1=O)C(=O)NC1CCCCC1	20.9%
Brc1ccc(OCCN2CCOCC2)cc1	4.54%
C=CCn1c(SCc2ccccc2)nnc1-c1cccnc1	-20.5%
CCOc1cccc(CN2CCC(n3nccc3NC(=O)C3CCCC3)CC2)c1	-55.3%
CC1CCN(C(=O)COC(=O)c2cc([N+](=O)[O-])ccc2N2CCOCC2)CC1	-15%
C/C(=N/Nc1nc(-c2ccccc2)cc(-c2ccc(F)cc2)n1)c1cccc(N)c1	3.2%
O=C(C1=NN[C@@H]2C(=O)N(c3cccc(F)c3)C(=O)[C@H]12)C(c1ccccc1)c1ccccc1	-19.2%
Cc1ccc(-c2nc(CS(=O)CC(=O)N3CCN(c4ncccn4)CC3)c(C)o2)cc1 (stereo not drawn)	-54.1%
CCCCCn1c(=O)c(C(=O)OCC)c(O)c2ccccc21	-64%
COc1ccc(-n2cc(-c3ccccc3)c3c(N4CCN(CCO)CC4)ncnc32)cc1	-42%
O=C(Cn1ccc([N+](=O)[O-])n1)Nc1nc2ccccc2s1	-45.8%
CCC(Cc1ccccc1)NC(=O)c1ccc2nc(N3CCOCC3)sc2c1 (stereo not drawn)	-46.5%
CCCC(=O)n1nc(-c2ccco2)nc1SCc1ccccc1	0.232%
CCCC(=O)NC(C)c1nc2ccccc2n1C(C)C (stereo not drawn)	8.05%
CCOC(=O)c1cnc2c(ccc3ccccc32)c1NCCN(C)C	-7.47%
CN1CCN(C(c2ccc(Cl)cc2)c2cc(Cl)c3cccnc3c2O)CC1 (stereo not drawn)	7.12%

Structure (SMILES)	hERG current change (%, negative = inhibition) at 10uM
CN(c1ccc(C(=O)N2CCCCC2)cc1)S(=O)(=O)c1cccs1	8.46%
Cc1ccc2[nH]c3c(=O)n(CCN4CCNCC4)cnc3c2c1	7.36%
CCCCN(CCCNC(=O)CN1C(=O)COc2ccccc21)c1ccccc1	-26%
CC(C)C(=O)N(Nc1nc2ccccc2s1)C(=O)C(C)C	-0.224%
Cc1cc(O)c(CN2CC=C(c3ccccc3)CC2)cc1C(C)C	-14.1%
CCOC(=O)C1(Cc2ccccc2)CCCN(C(=O)C=C(C)C)C1 (stereo not drawn)	13.2%
O=C(c1ccc(-c2cccc(C(F)(F)F)c2)o1)N1CCCCCCC1	-3.68%
O=C(NCc1ccc(F)cc1)c1cc(S(=O)(=O)N2CCOCC2)ccc1F	-20.6%
O=C(NNC1=C(C(=O)C(F)(F)F)CCC1)c1cccc(Cl)c1	7.77%
O=C(Nc1c(C(=O)N2CCOCC2)cnn1-c1ccccc1)c1ccc(F)cc1	13.8%
CCN(CC)C(=O)c1cc2cc([N+](=O)[O-])ccc2s1	-55.5%
Cc1ccc2nc(C)cc(Nc3ccc([N+](=O)[O-])cc3)c2c1	-14.4%
O=C(COC(=O)CNC(=O)c1sc2ccccc2c1Cl)Nc1cc(Cl)cc(Cl)c1	-54.7%
COc1ccc(NC(=O)C(=O)NCCN2CCN(C(=O)c3cccc(Br)c3)CC2)cc1	-31%
COC(=O)c1c(NC(=S)NN2CCOCC2)sc2c1CCCC2	8.03%
OCCC1CN(Cc2ccon2)CCN1CCc1ccccc1 (stereo not drawn)	-19.2%
CCCCOC(=O)Cn1c(=N)n(CCC)c2ccccc21.Cl	-31.5%
Cc1cccc(-n2c(SCC(=O)Nc3nnc(C)s3)nnc2-c2ccoc2C)c1	-63.9%
Cc1ccccc1NC(=O)c1[nH]cnc1C(=O)NN	9.21%
Cc1cc(C)cc(NC(=O)CSc2nnc(-c3ccccc3C)o2)c1	3.37%
CCOCCn1c(=O)c2c(nc3n2CCCN3CCc2ccccc2)n(C)c1=O	-22.8%
Cc1noc(C)c1S(=O)(=O)N1CCN(c2ccc([N+](=O)[O-])cc2)CC1	-69%
CCCCCn1c(N2CCC(Cc3ccccc3)CC2)nc2c1c(=O)[nH]c(=O)n2C	-11%

Structure (SMILES)	hERG current change (%, negative = inhibition) at 10uM
CCN1CCN(Cc2cccc(Oc3ccccc3)c2)CC1	-35.9%
COc1ccc2[nH]c(C(=O)N3CCC(n4nccc4NC(=O)C4CC4)CC3)c(C)c2c1	-30.4%
O=C(NCCN1C(=O)S/C(=C\c2ccc(OC(F)F)cc2)C1=O)[C@@H]1CCCN1C(=O)c1cccs1	-63.5%
COc1cc(/C=C/C(=O)OCC(=O)NC2CCS(=O)(=O)C2)ccc1OC(F)F (stereo not drawn)	-14%
COc1ccc(S(=O)(=O)N2CCN(C/C=C/c3ccccc3)CC2)cc1F	-30.1%
CC(C)CCC(CCN1CCOCC1)c1ccc2c(c1)OCO2.Cl (stereo not drawn)	-72.9%
COc1ccc(NC(=O)C2=CC(c3ccco3)=NS(=O)(=O)N2C)cc1	0.0772%
COc1ccc2c(c1)c(C(=O)CN1CCN(Cc3ccccc3)CC1)c(C)n2C	-29.8%
Brc1ccc(CN2CCN(Cc3c[nH]c4ccccc34)CC2)cc1.O=C(O)C(=O)O	-63.8%
Cc1ccc(NC(=O)C2CCCN2S(=O)(=O)c2ccc(-c3ccc(=O)[nH]n3)s2)c(C)c1 (stereo not drawn)	-15.4%
CCN(CC)CCCNC(=S)Nc1ccc(Br)cc1	-53.2%
O=C(CCCCCN1C(=O)[C@@H]2Cc3ccccc3CN2C1=O)N[C@@H](Cc1ccc(O)cc1)C(=O)O	1.02%
CCOc1ccc(-n2ccc(=O)c(C(=O)Nc3ccc(S(=O)(=O)Nc4ncccn4)cc3)n2)cc1	7.22%
Cc1cc(C=C(C#N)C#N)ccc1N1CCCC1	-65%
CCOC(=O)C(O)(c1ccc(NC(=O)c2ccc(Cl)c(Cl)c2)cc1)C(F)(F)F (stereo not drawn)	-4.61%
CCOCCCNCc1cccc(OC)c1.O=C(O)C(=O)O	3.11%
O=C(CCNS(=O)(=O)c1ccc(Cl)cc1)N1CCOCC1	22.4%
CCOCCCn1c(SCC(=O)N2CCOCC2)nc2ccccc2c1=O	-36%
CC(C(=O)Nc1nccs1)N1C(=O)c2ccccc2S1(=O)=O (stereo not drawn)	11.5%
O=C(N/N=C/c1ccccc1OCc1ccccc1)c1cccs1	5.13%
S=C(NCCc1cnc[nH]1)NC1CCCC1	23.2%
